# About 79,000 compounds went through this panel and 15% of them were active in at least one assay; those are over-represented in the sample as a whole. Unmarked numbers belong to inactive results. The source made the active and inactive calls. No stated cut-off is given here; in the data, active means growth inhibition above about 70%; inactive means the rest.
# What was measured:
# [1] = NCI Yeast Anticancer Drug Screen. Data for the rad52 strain (AID 147);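 further: 0% = growth of vehicle-treated control cultures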; conditions: S. cerevisiae rad52 mutant growth inhibition, hits give high values
# How it was run: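 Compounds are applied to a genetically defined yeast strain lacking normal DNA damage repair, and inhibition of growth is expressed relative to cultures given vehicle only.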
# [2] = NCI Yeast Anticancer Drug Screen. Data for the wt1 strain (AID 149);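 further: 0% = growth of vehicle-treated wt1 cultures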; conditions: S. cerevisiae wt1 strain (SPY 50644) growth inhibition, hits give high values
# How it was run: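 Compounds are added to wt1 yeast cultures. Growth is then measured. Inhibition is expressed relative to vehicle-treated controls.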
# [3] = NCI Yeast Anticancer Drug Screen. Data for the rad50EPP+ strain (AID 151);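 further: 0% = growth of vehicle-treated control cultures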; conditions: S. cerevisiae rad50 mutant strain, hits give high values
# How it was run: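 Compounds were applied to the rad50EPP+ yeast strain, which bears a defined DNA repair alteration, and growth inhibition was determined relative to vehicle-treated cultures.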
# [4] = NCI Yeast Anticancer Drug Screen. Data for the mgt1 strain (AID 153); conditions: S. cerevisiae mgt1 mutant growth inhibition, hits give high values
# How it was run: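 Strain: mgt1 yeast, one of a set carrying defined DNA damage repair or cell cycle control alterations. Compound-treated growth compared with vehicle.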
# [5] = NCI Yeast Anticancer Drug Screen. Data for the rad50 strain (AID 155);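 further: 0% = growth of vehicle-only cultures of the same strain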; conditions: S. cerevisiae rad50 strain growth inhibition, hits give high values
# How it was run: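 Inhibition values express reduced yeast growth in compound-treated cultures relative to vehicle-treated controls.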
# [6] = NCI Yeast Anticancer Drug Screen. Data for the mec2-1 strain (AID 157); conditions: S. cerevisiae mec2-1 strain, hits give high values
# How it was run: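 Strain: mec2-1 (DNA repair/cell cycle alteration). Compound exposure, then growth measured; inhibition expressed relative to vehicle.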
# [7] = NCI Yeast Anticancer Drug Screen. Data for the rad14 strain (AID 159);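 further: 0% = growth of vehicle-treated control cultures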; conditions: S. cerevisiae rad14 strain growth inhibition, hits give high values
# How it was run: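 A mutant yeast strain defective in DNA damage repair is treated with compound; inhibition of its growth is scored against untreated, vehicle-exposed cultures.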
# [8] = NCI Yeast Anticancer Drug Screen. Data for the sgs1 mgt1 strain (AID 161);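 further: 0% = growth of cultures given vehicle only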; conditions: S. cerevisiae sgs1 mgt1 strain, hits give high values
# How it was run: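 Test agents were incubated with a DNA-repair-mutant yeast strain. Growth was then read and compared against vehicle-treated controls.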
# [9] = NCI Yeast Anticancer Drug Screen. Data for the cln2 rad14 strain (AID 165);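 further: 0% = growth equal to vehicle treated cultures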; conditions: S. cerevisiae cln2 rad14 strain, hits give high values
# How it was run: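 Compounds are applied to the cln2 rad14 yeast strain, and growth is then compared with that of vehicle-treated cultures to give inhibition.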
# [10] = NCI Yeast Anticancer Drug Screen. Data for the bub3 strain (AID 167); conditions: S. cerevisiae bub3 mutant strain, hits give high values
# How it was run: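 Steps: expose the mutant yeast strain to compound; grow alongside vehicle-treated cultures; measure growth; express inhibition against the vehicle cultures.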
# [11] = NCI Yeast Anticancer Drug Screen. Data for the wt2 strain (AID 169);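 further: 0% = growth of vehicle-treated yeast cultures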; conditions: S. cerevisiae wt2 strain growth inhibition, hits give high values
# How it was run: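 This strain belongs to a panel of yeast strains with defined genetic alterations in DNA damage repair or cell cycle control. Compounds are applied, and growth inhibition is measured against vehicle-treated cultures.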
# [12] = NCI Yeast Anticancer Drug Screen. Data for the mlh1 strain (AID 171);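 further: 0% = growth of vehicle-treated control cultures of the same strain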; conditions: S. cerevisiae mlh1 strain growth inhibition, hits give high values
# How it was run: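 Growth of the mutant yeast strain after compound exposure, expressed as inhibition relative to vehicle-only controls.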
# [13] = NCI Yeast Anticancer Drug Screen. Data for the sgs1 strain (AID 173);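 further: 0% = growth of vehicle-only control cultures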; conditions: S. cerevisiae sgs1 mutant, hits give high values
# How it was run: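 Growth of a yeast strain bearing a defined genetic alteration is measured after compound treatment. Inhibition is expressed relative to vehicle-only controls.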
# [14] = NCI Yeast Anticancer Drug Screen. Data for the mlh1 rad18 strain (AID 175); conditions: S. cerevisiae mlh1 rad18 strain growth inhibition, hits give high values
# How it was run: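 Read-out is yeast growth inhibition, calculated against vehicle-only controls. The compound was applied to a strain engineered with DNA damage repair alterations.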
# [15] = NCI Yeast Anticancer Drug Screen. Data for the rad18 strain (AID 177); conditions: S. cerevisiae rad18 mutant growth inhibition, hits give high values
# How it was run: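 Growth of the mutant yeast strain after compound exposure, normalised to vehicle-only cultures.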
# [16] = at 5.0 µM (retest, dose inferred, filed as 0.5)
# [17] = at 50.0 µM (retest, dose inferred, filed as 5.0)
smiles,measurement,setting,value
CCOC(=O)COc1c(OC)cc(C2C3=C(COC3=O)Oc3cc4c(cc32)OCO4)cc1OC (stereo not drawn),growth inhibition,[1]; at 1.2 µM,2%
same,growth inhibition,[1]; at 3.7 µM,1%
same,growth inhibition,[1]; at 11.0 µM,0%
same,growth inhibition,[1]; at 33.0 µM,8%
same,growth inhibition,[1]; at 100.0 µM,23%
same,growth inhibition,[2]; at 1.2 µM,1%
same,growth inhibition,[2]; at 3.7 µM,2%
same,growth inhibition,[2]; at 11.0 µM,4%
same,growth inhibition,[2]; at 33.0 µM,3%
same,growth inhibition,[2]; at 100.0 µM,6%
same,growth inhibition,[3]; at 1.2 µM,-2%
same,growth inhibition,[3]; at 3.7 µM,-16%
same,growth inhibition,[3]; at 11.0 µM,-22%
same,growth inhibition,[3]; at 33.0 µM,-11%
same,growth inhibition,[3]; at 100.0 µM,15%
same,growth inhibition,[4]; at 1.2 µM,-3%
same,growth inhibition,[4]; at 3.7 µM,2%
same,growth inhibition,[4]; at 11.0 µM,0%
same,growth inhibition,[4]; at 33.0 µM,16%
same,growth inhibition,[4]; at 100.0 µM,8%
same,growth inhibition,[5]; at 1.2 µM,1%
same,growth inhibition,[5]; at 3.7 µM,0%
same,growth inhibition,[5]; [16],-4%
same,growth inhibition,[5]; at 11.0 µM,1%
same,growth inhibition,[5]; at 33.0 µM,3%
same,growth inhibition,[5]; [17],-1%
same,growth inhibition,[5]; at 50.0 µM,2.85%
same,growth inhibition,[5]; at 100.0 µM,8%
same,growth inhibition,[6]; at 1.2 µM,-1%
same,growth inhibition,[6]; at 3.7 µM,0%
same,growth inhibition,[6]; [16],-8%
same,growth inhibition,[6]; at 11.0 µM,-2%
same,growth inhibition,[6]; at 33.0 µM,1%
same,growth inhibition,[6]; [17],-4%
same,growth inhibition,[6]; at 50.0 µM,26.8%
same,growth inhibition,[6]; at 100.0 µM,17%
same,growth inhibition,[7]; at 1.2 µM,-3%
same,growth inhibition,[7]; at 3.7 µM,-3%
same,growth inhibition,[7]; at 11.0 µM,0%
same,growth inhibition,[7]; at 33.0 µM,4%
same,growth inhibition,[7]; at 100.0 µM,15%
same,growth inhibition,[8]; [16],-9%
same,growth inhibition,[8]; [17],19%
same,growth inhibition,[8]; at 50.0 µM,14.7%
same,growth inhibition,[9]; [16],-1%
same,growth inhibition,[9]; [17],29%
same,growth inhibition,[9]; at 50.0 µM,71% (active)
same,growth inhibition,[10]; at 1.2 µM,-4%
same,growth inhibition,[10]; at 3.7 µM,0%
same,growth inhibition,[10]; [16],-13%
same,growth inhibition,[10]; at 11.0 µM,0%
same,growth inhibition,[10]; at 33.0 µM,6%
same,growth inhibition,[10]; [17],19%
same,growth inhibition,[10]; at 50.0 µM,28.2%
same,growth inhibition,[10]; at 100.0 µM,13%
same,growth inhibition,[11]; at 1.2 µM,0%
same,growth inhibition,[11]; at 3.7 µM,0%
same,growth inhibition,[11]; at 11.0 µM,1%
same,growth inhibition,[11]; at 33.0 µM,3%
same,growth inhibition,[11]; at 100.0 µM,12%
same,growth inhibition,[12]; at 1.2 µM,1%
same,growth inhibition,[12]; at 3.7 µM,-1%
same,growth inhibition,[12]; at 11.0 µM,-1%
same,growth inhibition,[12]; at 33.0 µM,2%
same,growth inhibition,[12]; at 100.0 µM,12%
same,growth inhibition,[13]; at 1.2 µM,0%
same,growth inhibition,[13]; at 3.7 µM,2%
same,growth inhibition,[13]; at 11.0 µM,1%
same,growth inhibition,[13]; at 33.0 µM,9%
same,growth inhibition,[13]; at 100.0 µM,28%
same,growth inhibition,[14]; [16],-10%
same,growth inhibition,[14]; [17],49%
same,growth inhibition,[14]; at 50.0 µM,-4.55%
same,growth inhibition,[15]; at 1.2 µM,0%
same,growth inhibition,[15]; at 3.7 µM,-2%
same,growth inhibition,[15]; at 11.0 µM,-11%
same,growth inhibition,[15]; at 33.0 µM,-2%
same,growth inhibition,[15]; at 100.0 µM,3%
CCOC(=O)CC1(C(=O)OCC)c2[nH]c3ccccc3c2CCN1Cc1ccccc1 (stereo not drawn),growth inhibition,[1]; at 1.2 µM,-1%
same,growth inhibition,[1]; at 3.7 µM,0%
same,growth inhibition,[1]; at 11.0 µM,1%
same,growth inhibition,[1]; at 33.0 µM,7%
same,growth inhibition,[1]; at 100.0 µM,45%
same,growth inhibition,[2]; at 1.2 µM,-3%
same,growth inhibition,[2]; at 3.7 µM,-2%
same,growth inhibition,[2]; at 11.0 µM,-1%
same,growth inhibition,[2]; at 33.0 µM,-5%
same,growth inhibition,[2]; at 100.0 µM,42%
same,growth inhibition,[3]; at 1.2 µM,-7%
same,growth inhibition,[3]; at 3.7 µM,-7%
same,growth inhibition,[3]; at 11.0 µM,-11%
same,growth inhibition,[3]; at 33.0 µM,-9%
same,growth inhibition,[3]; at 100.0 µM,0%
same,growth inhibition,[4]; at 1.2 µM,-2%
same,growth inhibition,[4]; at 3.7 µM,-1%
same,growth inhibition,[4]; at 11.0 µM,1%
same,growth inhibition,[4]; at 33.0 µM,3%
same,growth inhibition,[4]; at 100.0 µM,50%
same,growth inhibition,[5]; at 1.2 µM,-2%
same,growth inhibition,[5]; at 3.7 µM,-2%
same,growth inhibition,[5]; [16],50%
same,growth inhibition,[5]; at 11.0 µM,5%
same,growth inhibition,[5]; at 33.0 µM,5%
same,growth inhibition,[5]; [17],50%
same,growth inhibition,[5]; at 50.0 µM,70.9% (active)
same,growth inhibition,[5]; at 100.0 µM,38%
same,growth inhibition,[6]; at 1.2 µM,-3%
same,growth inhibition,[6]; at 3.7 µM,-4%
same,growth inhibition,[6]; [16],13%
same,growth inhibition,[6]; at 11.0 µM,-5%
same,growth inhibition,[6]; at 33.0 µM,-2%
same,growth inhibition,[6]; [17],13%
same,growth inhibition,[6]; at 50.0 µM,61.2%
same,growth inhibition,[6]; at 100.0 µM,50%
same,growth inhibition,[7]; at 1.2 µM,1%
same,growth inhibition,[7]; at 3.7 µM,1%
same,growth inhibition,[7]; at 11.0 µM,1%
same,growth inhibition,[7]; at 33.0 µM,3%
same,growth inhibition,[7]; at 100.0 µM,33%
same,growth inhibition,[8]; [16],43%
same,growth inhibition,[8]; [17],43%
same,growth inhibition,[8]; at 50.0 µM,62%
same,growth inhibition,[9]; [16],-4%
same,growth inhibition,[9]; [17],-4%
same,growth inhibition,[9]; at 50.0 µM,74% (active)
same,growth inhibition,[10]; at 1.2 µM,-3%
same,growth inhibition,[10]; at 3.7 µM,-7%
same,growth inhibition,[10]; [16],6%
same,growth inhibition,[10]; at 11.0 µM,8%
same,growth inhibition,[10]; at 33.0 µM,26%
same,growth inhibition,[10]; [17],6%
same,growth inhibition,[10]; at 50.0 µM,55.1%
same,growth inhibition,[10]; at 100.0 µM,37%
same,growth inhibition,[11]; at 1.2 µM,-1%
same,growth inhibition,[11]; at 3.7 µM,0%
same,growth inhibition,[11]; at 11.0 µM,0%
same,growth inhibition,[11]; at 33.0 µM,2%
same,growth inhibition,[11]; at 100.0 µM,45%

# From PubChem BioAssay (NCI)
